# Screens (PubChem)
# Coupling enz: inhibits coupling enzyme system, counter-screen for aldolase hits; coupling enzyme system counterscreen, AmpLite Red fluorescence; activity change, negative = inhibition, % at 58.2 µM, hits read low; hit rate 0.67% among 290,000; AID 2472; in the data active means activity change below about -30%
#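 First, compound is pin-transferred into glyceraldehyde-3-phosphate coupling-enzyme reagent at 57.5 uM final and held 10 min at RT. Next, substrate, coupling system and AmpLite Red are added. After 20 min RT, fluorescence (525/598 nm) is read.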
# Sfp PPTase inh: blocks B. subtilis Sfp PPTase activity; Q9F4F7; Biochemical Sfp PPTase activity, qHTS; hit rate 3.5% among 310,000; Potency, µM, for inactives: largest response in the series, negative = inhibition, actives largely listed as inhibitors;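 further: the enzyme is Sfp with the accession as filed and its product quenches rhodamine fluorescence; potency means the concentration at half of the fitted maximal effect; 0% = enzyme reaction without inhibitor and -100% = no enzyme wells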
#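 After 15 min at room temperature with compound, 15 nM Sfp received 5 uM rhodamine-CoA plus 12.5 uM BHQ-2-ybbR (50 mM Hepes pH 7.6, 10 mM MgCl2). Rate came from the fluorescence difference over 30 min, ex 525/em 598 nm.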
# Tau FP inhib: tau fibrillization inhibition (FP); P10636; K18 P301L tau heparin fibrillization, Alexa594 FP, 6 h; Potency, µM (titrated, usually from 57.7 µM), for inactives: at the highest dose activity, negative = inhibition, hits mostly inhibitors; hit rate 0.39% among 280,000; AID 1468; further: potency means the concentration at half of the fitted maximal effect; nearly all actives have a fitted effect of over 55% in size
# Target sequence (P10636 561-689 P618L limits assumed): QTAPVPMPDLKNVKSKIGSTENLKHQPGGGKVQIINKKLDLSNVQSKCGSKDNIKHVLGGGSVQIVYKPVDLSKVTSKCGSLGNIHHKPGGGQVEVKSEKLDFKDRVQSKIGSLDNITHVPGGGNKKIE
#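 Steps: dispense K18 P301L tau (15 uM plus 0.24 uM Alexa 594 tracer, final) in pH 7 sodium acetate; add compound; add heparin (20 uM final); incubate 6 hr, 37 C; add ThT (30 uM final); after 1 hr ambient, read FP.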
# Tau fibril ThT: blocks human tau fibril formation measured by thioflavin T; hit rate 2.1% among 270,000; P10636; Potency, µM (top dose mostly 57.4 µM), inactives show at the highest dose activity, negative = inhibition, actives largely listed as inhibitors; recombinant tau K18 P301L, heparin-induced fibrillization, ThT fluorescence; AID 1460; further: potency means the concentration at half of the fitted maximal effect; nearly all actives have a fitted effect of over 55% in size
#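 K18 P301L tau (15 uM + 0.24 uM Alexa 594-tagged), heparin 20 uM, NaOAc pH 7, 6 h 37 C; ThT 30 uM, 1 h RT, ex 450/em 510 nm.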
# Tau fluor counter: counter-screen for tau fibril formation inhibitors | tau K18 P301L Alexa594 fluorescence, heparin fibrillization | hit rate 0.93% among 280,000 | Potency, µM (top dose mostly 57.7 µM), without a hit: at the top dose activity change, negative = decrease; further: potency means the concentration at half of the fitted maximal effect; nearly all actives have a fitted effect of over 55% in size
#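 Human tau K18 P301L (15 uM unlabeled, 0.24 uM Alexa 594-labeled) in 100 mM sodium acetate pH 7 with 20 uM heparin, 6 hr at 37 C. ThT 30 uM added, 1 hr ambient; Alexa 594 FP and total fluorescence read at 555/632 nm.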
# The depositor's hits bear a star; ? = inconclusive; / = no result given; [ ] = another dose, or the depositor's remark. Compounds with a hit are over-represented: about 5.2% of the library has one in this group of screens. Unless noted, the call rests on the fitted dose curve; in most records, active means well fitted curve in the direction sought with a large enough effect; inconclusive means small, poorly fitted or top-dose-only effect, or another doubt; inactive means no such curve, though single readings can be large; an effect the other way counts as inactive or inconclusive. Unless noted, on the % scale 0 is the no-effect control and ±100 the full control effect.
SMILES,Coupling enz,Sfp PPTase inh,Tau FP inhib,Tau fibril ThT,Tau fluor counter
C[C@@]12CC[C@@H]3c4ccc(O)cc4CC[C@H]3[C@H]1C[C@@H](O)[C@H]2O,-1.9,34.5%,/,/,/
CCOC(=O)c1ccc(-n2c(CCC(=O)O)ccc2-c2ccc(Br)cc2)cc1,/,/,-10.4%,?,-11.5%
Cn1c(=O)c(C(=O)COC(=O)c2cc(C3CC3)nc3ccccc23)c(N)n(Cc2ccccc2)c1=O,-4.6,19.8%,-16.9%,-11.7%,?
Cc1ccc(S(=O)(=O)N(CC(=O)NCCSc2ccc(Cl)cc2)c2ccccc2C)cc1,/,/,-3.8%,-4.3%,-26.2%
O=C(CSc1nc(-c2ccccc2)[nH]c1-c1ccccc1)Nc1ccc2c(c1)OCO2,/,/,2.2%,?,7.08µM*[quencher]
Cc1ccc(C(=O)NC(=S)NNC(=O)COc2ccc([N+](=O)[O-])cc2)cc1,3.2,70.8µM*,/,/,/
O=C(/C(=C/O)N=Nc1ccccc1Cl)c1ccccc1,2.1,3.2%,-10.6%,28.2µM*,-21.4%
Cc1ccc(-c2nc(Nc3ccc(O)cc3)c3ccccc3n2)cc1,0.5,9.7%,/,/,/
C/C(=N\Nc1nc2ccccc2[nH]1)c1ccc2c(c1)OCO2,-3.7,-13.8%,8.7%,?,?
CNCCCNC(=O)c1ccc(/C=N/O)nc1,-0.1,79.4µM*,-6.0%,-9.1%,-3.0%
Cc1cc(C)c2nc3s/c(=C/c4ccccc4)c(=O)n3c2c1,5.5,8.91µM*,?,28.2µM*,-24.5%
Cc1ccccc1-c1nsc(SCC(=O)c2ccc(Cl)cc2)n1,3.0,12.5%,-5.3%,-18.1%,-14.9%
COc1cccc(C(=O)Nc2sc3c(c2C(=O)O)CCCC3)c1,-27.0,-0.8%,/,/,/
Cc1ccc(-c2c3c([nH]c(=S)c2C#N)CCCC3)o1,-18.4,8.91µM*,?,22.4µM*,-15.2%
COc1ccc(-c2nc3ccccc3[nH]2)cc1,-10.2,8.4%,-7.4%,-3.1%,-13.1%
CC1COC(=O)O1 (stereo not drawn),-0.5,-0.3%,/,/,/
COc1ccc(N=Nc2nc(-c3ccccc3)c(-c3ccccc3)[nH]2)cc1,1.1,14.8%,6.1%,3.98µM*,?
COc1cc(OC)c(NS(=O)(=O)c2cc3c(cc2C)NC(=O)CO3)cc1Cl,/,/,6.8%,2.4%,-2.4%
O=C(NCCCO)C(=O)NCC(c1ccc2c(c1)OCO2)N1CCOCC1 (stereo not drawn),/,/,-6.1%,-0.6%,-4.2%
COc1ccccc1NC(=O)c1cc2ccccc2o/c1=N\O,-1.2,50.1µM*,6.3%,?,-11.0%
Cc1ccc(Cn2cc(CCC(=O)NC3CCCCC3)c3ccccc32)cc1,/,/,0.5%,3.5%,-2.3%
COC(=O)c1cc(NC(=O)CCc2c(C)nc3c(c(C)nn3C(C)(C)C)c2C)cc(C(=O)OC)c1,/,/,-15.1%,2.8%,-27.8%
C[C@H]1C(c2ccc(F)cc2)=NN(c2ccccc2)[C@@H]1CO,-0.1,-8.0%,?,?,25.1µM*[quencher]
CCCCn1c(=O)n(-c2cc(OC)ccc2OC)c(=O)c2c3c(sc21)CN(C(C)=O)CC3,/,/,-0.2%,-2.3%,0.0%
COc1ccc(OC)c(NC(=O)CC2C(=O)NCCN2C(=O)C(F)(F)F)c1 (stereo not drawn),/,/,-3.0%,-6.0%,-3.1%
SMILES,Coupling enz,Sfp PPTase inh,Tau FP inhib,Tau fibril ThT,Tau fluor counter
Cc1nc(C/C(=N\Nc2ccccc2)c2ccc(O)cc2O)cs1,1.9,17.8µM*,-4.8%,?,25.1µM*[quencher]
Cn1cc([N+](=O)[O-])c(C(=O)Nc2nc(-c3ccc(Cl)cc3)cs2)n1,-3.0,-5.3%,7.0%,?,12.6µM*[quencher]
CCCN1C2=C(C(=O)CC(C)(C)C2)C(c2ccc(F)cc2)C2=C1c1ccccc1C2=O (stereo not drawn),3.1,6.3%,5.1%,?,?
CN(C)c1ccc(CNc2nc(-c3ccco3)nn2C(=O)c2cccc([N+](=O)[O-])c2)cc1,/,/,9.5%,?,12.6µM*[quencher]
CC(=O)Nc1c([N+](=O)[O-])cc2[nH]c(=O)[nH]c2c1[N+](=O)[O-],-9.0,20µM*,-2.3%,?,-19.0%
Cc1cccc(N(C)S(=O)(=O)c2nnc(NC(=O)C(C)Oc3ccccc3)s2)c1 (stereo not drawn),/,/,-13.6%,?,-25.4%
Cc1c(N/C=C(\Cl)C(=O)C(F)(F)F)c(=O)n(-c2ccccc2)n1C,-3.2,22.4µM*,?,?,-16.7%
C[N+](C)(C)CCC(=O)c1cccc2ccccc12,/,17.8µM*,?,?,2.8%
COc1cccc(NC(=O)Cn2cnc3c(nc4n3CCCCC4)c2=O)c1,/,/,1.7%,0.1%,-0.9%
